{"source": "PubChem BioAssay (NCI)", "key": {"[1]": {"assay": "NCI Yeast Anticancer Drug Screen. Data for the rad52 strain (AID 147);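 note: 0% = growth of vehicle-treated control cultures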", "conditions": "S. cerevisiae rad52 mutant growth inhibition, stronger effect = higher value", "method_in_brief": "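Yeast strain carrying a DNA damage repair alteration was exposed to test compounds. Growth inhibition was measured relative to vehicle-treated controls.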"}, "[2]": {"assay": "NCI Yeast Anticancer Drug Screen. Data for the wt1 strain (AID 149);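 note: 0% = growth of vehicle-treated wt1 cultures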", "conditions": "S. cerevisiae wt1 strain (SPY 50644) growth inhibition, stronger effect = higher value", "method_in_brief": "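The wt1 strain was treated with compounds, and growth was compared with vehicle-treated cultures to give inhibition.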"}, "[3]": {"assay": "NCI Yeast Anticancer Drug Screen. Data for the rad50EPP+ strain (AID 151);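 note: 0% = growth of vehicle-treated control cultures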", "conditions": "S. cerevisiae rad50 mutant strain, stronger effect = higher value", "method_in_brief": "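Yeast strain carrying rad50 alteration (rad50EPP+) exposed to compounds; growth inhibition measured relative to vehicle-treated controls.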"}, "[4]": {"assay": "NCI Yeast Anticancer Drug Screen. Data for the mgt1 strain (AID 153)", "conditions": "S. cerevisiae mgt1 mutant growth inhibition, stronger effect = higher value", "method_in_brief": "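Yeast mgt1 strain (DNA repair/cell-cycle alteration panel) exposed to compounds; growth inhibition measured relative to vehicle-treated controls.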"}, "[5]": {"assay": "NCI Yeast Anticancer Drug Screen. Data for the rad50 strain (AID 155);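 note: 0% = growth of vehicle-only cultures of the same strain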", "conditions": "S. cerevisiae rad50 strain growth inhibition, stronger effect = higher value", "method_in_brief": "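Cells are treated with compound, grown, and their growth is then scored against vehicle-only cultures of the same repair-deficient yeast strain.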"}, "[6]": {"assay": "NCI Yeast Anticancer Drug Screen. Data for the mec2-1 strain (AID 157)", "conditions": "S. cerevisiae mec2-1 strain, stronger effect = higher value", "method_in_brief": "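mec2-1 yeast strain, carrying an alteration in DNA damage repair or cell cycle control, was exposed to compounds; growth inhibition was measured relative to vehicle-treated controls.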"}, "[7]": {"assay": "NCI Yeast Anticancer Drug Screen. Data for the sgs1 mgt1 strain (AID 161);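 note: 0% = growth of cultures given vehicle only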", "conditions": "S. cerevisiae sgs1 mgt1 strain, stronger effect = higher value", "method_in_brief": "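Compounds are added to genetically altered yeast, and growth is compared with cultures given vehicle alone to give percent inhibition.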"}, "[8]": {"assay": "NCI Yeast Anticancer Drug Screen. Data for the CLN2oe strain (AID 163);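 note: 0% = growth of vehicle-only control cultures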", "conditions": "S. cerevisiae CLN2oe strain, stronger effect = higher value", "method_in_brief": "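Yeast cells carrying a defined cell-cycle control alteration were exposed to test compounds. Growth inhibition was scored against vehicle-treated control cultures.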"}, "[9]": {"assay": "NCI Yeast Anticancer Drug Screen. Data for the cln2 rad14 strain (AID 165);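 note: 0% = growth equal to vehicle treated cultures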", "conditions": "S. cerevisiae cln2 rad14 strain, stronger effect = higher value", "method_in_brief": "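Yeast carrying cln2 and rad14 alterations (cell cycle control and DNA damage repair) were exposed to compounds. Growth inhibition was measured against vehicle-treated controls.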"}, "[10]": {"assay": "NCI Yeast Anticancer Drug Screen. Data for the bub3 strain (AID 167)", "conditions": "S. cerevisiae bub3 mutant strain, stronger effect = higher value", "method_in_brief": "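Part of a panel of yeast mutants defective in DNA damage repair or cell cycle regulation. Each strain is grown with compound, and inhibition is calculated relative to solvent-treated cultures.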"}, "[11]": {"assay": "NCI Yeast Anticancer Drug Screen. Data for the wt2 strain (AID 169);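 note: 0% = growth of vehicle-treated yeast cultures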", "conditions": "S. cerevisiae wt2 strain growth inhibition, stronger effect = higher value", "method_in_brief": "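Yeast cells were exposed to test compounds, and growth inhibition was measured relative to vehicle-treated controls.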"}, "[12]": {"assay": "NCI Yeast Anticancer Drug Screen. Data for the mlh1 strain (AID 171);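 note: 0% = growth of vehicle-treated control cultures of the same strain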", "conditions": "S. cerevisiae mlh1 strain growth inhibition, stronger effect = higher value", "method_in_brief": "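Yeast carrying a defined genetic alteration in DNA damage repair or cell cycle control were exposed to test compounds. Growth inhibition was measured relative to vehicle-treated controls.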"}, "[13]": {"assay": "NCI Yeast Anticancer Drug Screen. Data for the sgs1 strain (AID 173);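 note: 0% = growth of vehicle-only control cultures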", "conditions": "S. cerevisiae sgs1 mutant, stronger effect = higher value", "method_in_brief": "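Yeast mutant strains carrying defined defects in DNA damage repair or cell cycle control were exposed to test compounds. Growth inhibition was scored against vehicle-treated controls.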"}, "[14]": {"assay": "NCI Yeast Anticancer Drug Screen. Data for the mlh1 rad18 strain (AID 175)", "conditions": "S. cerevisiae mlh1 rad18 strain growth inhibition, stronger effect = higher value", "method_in_brief": "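Growth inhibition of the yeast strain was measured after compound exposure and expressed relative to vehicle-treated controls. The strain carries defined defects in DNA damage repair.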"}, "[15]": {"assay": "NCI Yeast Anticancer Drug Screen. Data for the rad18 strain (AID 177)", "conditions": "S. cerevisiae rad18 mutant growth inhibition, stronger effect = higher value", "method_in_brief": "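Yeast carrying a defined DNA damage repair alteration were exposed to compounds. Growth inhibition was expressed relative to vehicle-treated controls.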"}, "[16]": {"conditions": "at 5.0 µM (retest, dose inferred, filed as 0.5)"}, "[17]": {"conditions": "at 50.0 µM (retest, dose inferred, filed as 5.0)"}}, "note": "About 79,000 compounds went through this panel and 15% of them were active in at least one assay; those are over-represented in the sample as a whole. Unmarked numbers belong to inactive results. The source made the active and inactive calls. Cut-off read from the data, not from the text of the source: active = growth inhibition above about 70%; inactive = the rest."}
{"smiles": "Fc1ccc(NC(=S)SCc2ccc3c(c2)OCO3)cc1F", "values": [{"measurement": "growth inhibition", "setting": "[1]; at 1.2 µM", "result": 15, "unit": "%"}, {"measurement": "growth inhibition", "setting": "[1]; at 3.7 µM", "result": 9, "unit": "%"}, {"measurement": "growth inhibition", "setting": "[1]; at 11.0 µM", "result": "71% (active)"}, {"measurement": "growth inhibition", "setting": "[1]; at 33.0 µM", "result": "98% (active)"}, {"measurement": "growth inhibition", "setting": "[1]; at 100.0 µM", "result": "97% (active)"}, {"measurement": "growth inhibition", "setting": "[2]; at 1.2 µM", "result": 6, "unit": "%"}, {"measurement": "growth inhibition", "setting": "[2]; at 3.7 µM", "result": 6, "unit": "%"}, {"measurement": "growth inhibition", "setting": "[2]; at 11.0 µM", "result": 66, "unit": "%"}, {"measurement": "growth inhibition", "setting": "[2]; at 33.0 µM", "result": "98% (active)"}, {"measurement": "growth inhibition", "setting": "[2]; at 100.0 µM", "result": "97% (active)"}, {"measurement": "growth inhibition", "setting": "[3]; at 1.2 µM", "result": 0, "unit": "%"}, {"measurement": "growth inhibition", "setting": "[3]; at 3.7 µM", "result": 27, "unit": "%"}, {"measurement": "growth inhibition", "setting": "[3]; at 11.0 µM", "result": "96% (active)"}, {"measurement": "growth inhibition", "setting": "[3]; at 33.0 µM", "result": "99% (active)"}, {"measurement": "growth inhibition", "setting": "[3]; at 100.0 µM", "result": "99% (active)"}, {"measurement": "growth inhibition", "setting": "[4]; at 1.2 µM", "result": -3, "unit": "%"}, {"measurement": "growth inhibition", "setting": "[4]; at 3.7 µM", "result": 12, "unit": "%"}, {"measurement": "growth inhibition", "setting": "[4]; at 11.0 µM", "result": 61, "unit": "%"}, {"measurement": "growth inhibition", "setting": "[4]; at 33.0 µM", "result": "99% (active)"}, {"measurement": "growth inhibition", "setting": "[4]; at 100.0 µM", "result": "96% (active)"}, {"measurement": "growth inhibition", "setting": "[5]; at 1.2 µM", "result": -9, "unit": "%"}, {"measurement": "growth inhibition", "setting": "[5]; at 3.7 µM", "result": 22, "unit": "%"}, {"measurement": "growth inhibition", "setting": "[5]; [16]", "result": 23, "unit": "%"}, {"measurement": "growth inhibition", "setting": "[5]; at 11.0 µM", "result": 57, "unit": "%"}, {"measurement": "growth inhibition", "setting": "[5]; at 33.0 µM", "result": "99% (active)"}, {"measurement": "growth inhibition", "setting": "[5]; [17]", "result": "97% (active)"}, {"measurement": "growth inhibition", "setting": "[5]; at 50.0 µM", "result": "92.2% (active)"}, {"measurement": "growth inhibition", "setting": "[5]; at 100.0 µM", "result": "98% (active)"}, {"measurement": "growth inhibition", "setting": "[6]; at 1.2 µM", "result": -10, "unit": "%"}, {"measurement": "growth inhibition", "setting": "[6]; at 3.7 µM", "result": 2, "unit": "%"}, {"measurement": "growth inhibition", "setting": "[6]; [16]", "result": -7, "unit": "%"}, {"measurement": "growth inhibition", "setting": "[6]; at 11.0 µM", "result": 49, "unit": "%"}, {"measurement": "growth inhibition", "setting": "[6]; at 33.0 µM", "result": "99% (active)"}, {"measurement": "growth inhibition", "setting": "[6]; [17]", "result": "99% (active)"}, {"measurement": "growth inhibition", "setting": "[6]; at 50.0 µM", "result": "91.7% (active)"}, {"measurement": "growth inhibition", "setting": "[6]; at 100.0 µM", "result": "98% (active)"}, {"measurement": "growth inhibition", "setting": "[7]; [16]", "result": 31, "unit": "%"}, {"measurement": "growth inhibition", "setting": "[7]; [17]", "result": "99% (active)"}, {"measurement": "growth inhibition", "setting": "[7]; at 50.0 µM", "result": "92.5% (active)"}, {"measurement": "growth inhibition", "setting": "[8]; at 1.2 µM", "result": 8, "unit": "%"}, {"measurement": "growth inhibition", "setting": "[8]; at 3.7 µM", "result": 28, "unit": "%"}, {"measurement": "growth inhibition", "setting": "[8]; at 11.0 µM", "result": 40, "unit": "%"}, {"measurement": "growth inhibition", "setting": "[8]; at 33.0 µM", "result": "99% (active)"}, {"measurement": "growth inhibition", "setting": "[8]; at 100.0 µM", "result": "98% (active)"}, {"measurement": "growth inhibition", "setting": "[9]; [16]", "result": 21, "unit": "%"}, {"measurement": "growth inhibition", "setting": "[9]; [17]", "result": "99% (active)"}, {"measurement": "growth inhibition", "setting": "[9]; at 50.0 µM", "result": "91.8% (active)"}, {"measurement": "growth inhibition", "setting": "[10]; at 1.2 µM", "result": -19, "unit": "%"}, {"measurement": "growth inhibition", "setting": "[10]; at 3.7 µM", "result": -11, "unit": "%"}, {"measurement": "growth inhibition", "setting": "[10]; [16]", "result": 35, "unit": "%"}, {"measurement": "growth inhibition", "setting": "[10]; at 11.0 µM", "result": 42, "unit": "%"}, {"measurement": "growth inhibition", "setting": "[10]; at 33.0 µM", "result": "98% (active)"}, {"measurement": "growth inhibition", "setting": "[10]; [17]", "result": "99% (active)"}, {"measurement": "growth inhibition", "setting": "[10]; at 50.0 µM", "result": "91.8% (active)"}, {"measurement": "growth inhibition", "setting": "[10]; at 100.0 µM", "result": "98% (active)"}, {"measurement": "growth inhibition", "setting": "[11]; at 1.2 µM", "result": -2, "unit": "%"}, {"measurement": "growth inhibition", "setting": "[11]; at 3.7 µM", "result": 19, "unit": "%"}, {"measurement": "growth inhibition", "setting": "[11]; at 11.0 µM", "result": 58, "unit": "%"}, {"measurement": "growth inhibition", "setting": "[11]; at 33.0 µM", "result": "99% (active)"}, {"measurement": "growth inhibition", "setting": "[11]; at 100.0 µM", "result": "94% (active)"}, {"measurement": "growth inhibition", "setting": "[12]; at 1.2 µM", "result": -29, "unit": "%"}, {"measurement": "growth inhibition", "setting": "[12]; at 3.7 µM", "result": -28, "unit": "%"}, {"measurement": "growth inhibition", "setting": "[12]; at 11.0 µM", "result": 53, "unit": "%"}, {"measurement": "growth inhibition", "setting": "[12]; at 33.0 µM", "result": "99% (active)"}, {"measurement": "growth inhibition", "setting": "[12]; at 100.0 µM", "result": "96% (active)"}, {"measurement": "growth inhibition", "setting": "[13]; at 1.2 µM", "result": -17, "unit": "%"}, {"measurement": "growth inhibition", "setting": "[13]; at 3.7 µM", "result": -13, "unit": "%"}, {"measurement": "growth inhibition", "setting": "[13]; at 11.0 µM", "result": 59, "unit": "%"}, {"measurement": "growth inhibition", "setting": "[13]; at 33.0 µM", "result": "99% (active)"}, {"measurement": "growth inhibition", "setting": "[13]; at 100.0 µM", "result": "96% (active)"}, {"measurement": "growth inhibition", "setting": "[14]; [16]", "result": 6, "unit": "%"}, {"measurement": "growth inhibition", "setting": "[14]; [17]", "result": "98% (active)"}, {"measurement": "growth inhibition", "setting": "[14]; at 50.0 µM", "result": "90.5% (active)"}, {"measurement": "growth inhibition", "setting": "[15]; at 1.2 µM", "result": 20, "unit": "%"}, {"measurement": "growth inhibition", "setting": "[15]; at 3.7 µM", "result": 34, "unit": "%"}, {"measurement": "growth inhibition", "setting": "[15]; at 11.0 µM", "result": "73% (active)"}, {"measurement": "growth inhibition", "setting": "[15]; at 33.0 µM", "result": "100% (active)"}, {"measurement": "growth inhibition", "setting": "[15]; at 100.0 µM", "result": "98% (active)"}]}
